Each structure is given as a SMILES string. “And” between values parts separate entries of the source, which are not always exact repeats. Equal entries are not always repeated. Results filed as inconclusive are left out. Where a call stands in place of a potency, no number is given. A structure can be active in one record and inactive in another. The source made the active and inactive calls. Calls come from the whole dose curve.
Potency is the fitted concentration of half-maximal effect.

Chain of Retinoic acid receptor RXR-alpha (Homo sapiens) (P19793 whole entry, looked up): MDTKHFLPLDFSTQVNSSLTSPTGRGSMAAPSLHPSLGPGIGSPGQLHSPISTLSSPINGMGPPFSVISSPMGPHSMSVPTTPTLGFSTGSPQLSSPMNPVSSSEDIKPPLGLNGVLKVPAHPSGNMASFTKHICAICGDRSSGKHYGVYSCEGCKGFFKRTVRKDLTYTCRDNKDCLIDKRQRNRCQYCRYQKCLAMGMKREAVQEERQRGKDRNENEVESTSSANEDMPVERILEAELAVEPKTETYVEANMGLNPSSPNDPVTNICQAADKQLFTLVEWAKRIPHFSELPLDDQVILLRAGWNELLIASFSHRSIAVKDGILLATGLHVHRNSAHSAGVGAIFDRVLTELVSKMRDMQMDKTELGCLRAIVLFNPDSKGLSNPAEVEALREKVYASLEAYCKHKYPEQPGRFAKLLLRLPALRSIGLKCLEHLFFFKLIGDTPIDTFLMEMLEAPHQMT

This experiment has as its target Retinoic acid receptor RXR-alpha (Homo sapiens) (UniProt P19793). As to the kind of experiment: qHTS assay to identify small molecule agonists of the RXR signaling pathway (AID 1159527). Note: nearly all actives have a fitted effect of over 35% in size. To be noted: HEK293T RXRa-UAS-bla, beta-lactamase ratio, 16 h; series mostly up to 76.8 µM. The text has this: U.S. Tox21 Program National Center for Advancing Translational Sciences [NCATS] NIH Chemical Genomics Center [NCGC] U.S. Environmental Protection Agency [EPA] National Institutes of Environmental Health Sciences [NIEHS] National Toxicology Program [NTP] U.S. Food and Drug Administration [FDA] Tox21 Assay Overview: The Retinoid X receptor (RXR), a nuclear hormone receptor expressed in liver, spleen, placenta, epidermis, central nervous system. These receptors are able to form homo and heterodimers with other nuclear receptors and due to this heterodimerizing ability, RXR functions as master regulators producing diverse physiological effects. Three subtypes of RXR exist; alpha, beta and gamma. Retinoid X receptor alpha (RXR-alpha) has potential roles in metabolic signaling pathways, skin alopecia, dermal cysts, cardiac development, insulin sensitization etc. Therefore screening environmental chemicals on RXR-alpha signaling can be used for the studies focused on such therapeutic applications. For quantification of RXR-alpha ligands signaling, GeneBLAzer RXR alpha-UAS-bla HEK 293T (Life Technologies, Carlsbad, CA) cells containing a beta-lactamase reporter-gene under control of Retinoid X receptor-alpha response element were used to screen Tox21 10K library.
Tox21 Assay Protocol Summary: RXR-alpha HEK 293T cells were dispensed at 2,000 cells/6 uL of assay medium containing 2% charcoal-stripped FBS using a Multidrop Combi (ThermoFisher Scientific, Waltham, MA) dispenser. The assay was performed in black wall/clear-bottom 1536-well plates (Greiner Bio-One North America Inc. Monroe, NC). 9-cis retinoic acid was used as a positive control in the agonist mode screen. After the assay plates were incubated at 37 C and 5% CO2 for 5 hr, 23 nL of compounds dissolved in DMSO, positive controls or DMSO only were transferred to the assay plate by a Pintool station (Kalypsys, San Diego, CA). The assay plates were incubated at 37 C and 5% CO2 for 16 hr. One uL of LiveBLAzer B/G FRET substrate (Life Technologies) was added using a Flying Reagent Dispenser (Aurora Discovery, San Diego, CA) and the plates were incubated at room temperature for 2 hr. Fluorescence intensity (405 nm excitation, 460/530 nm emission) was measured using an Envision plate reader (PerkinElmer, Shelton, CT).
As to `CCc1cc(C(N)=S)ccn1`, the Potency entry is “inactive”.

As to `CO[C@H]1C=CO[C@@]2(C)Oc3c(C)c(O)c4c(O)c(c(/C=N/N5CCN(C)CC5)c(O)c4c3C2=O)NC(=O)/C(C)=C\C=C[C@H](C)[C@H](O)[C@@H](C)[C@@H](O)[C@@H](C)[C@H](OC(C)=O)[C@@H]1C`, the Potency result was “inactive”. Turning to `CC(C)=CCC/C(C)=C/CO`, the Potency result is “inactive”. In the case of `Cn1cnc2c1c(=O)[nH]c(=O)n2C`, the Potency entry was “inactive”. Under `CC1(C)O[C@@H]2[C@@H](CO[C@@]3(COS(N)(=O)=O)OC(C)(C)O[C@@H]23)O1` stands 17.4 µM (active) and inactive. With `CC(C)CC(C)CC(O)CC(C)C` (stereo not given) the entry was “inactive”; with `CC(=O)CCC(C)C`, “inactive”; with `c1ccc2[nH]c(-c3cscn3)nc2c1`, 1.1 µM (active) and inactive. In the case of `COc1cc(C=O)ccc1O`, the Potency result was “inactive”. With `C[C@]12CC[C@@H]3c4ccc(O)cc4CC[C@H]3[C@@H]1CCC2=O` the entry was “inactive”; with `O=C1CCCCCN1`, “inactive”. Consider `NC(=O)N/N=C/c1ccc([N+](=O)[O-])o1`, for which the Potency entry was “inactive and 13.8 µM (active)”. With `NC(=O)c1ccc([N+](=O)[O-])cc1Cl` the entry was “inactive”. Regarding `NC(=O)N1c2ccccc2C=Cc2ccccc21`, the Potency result was “inactive”. With `C#C[C@]1(O)CC[C@H]2[C@@H]3CCC4=CC(=O)CC[C@@H]4[C@H]3CC[C@@]21CC` the entry was “inactive”.

As to `O=[N+]([O-])c1ccc(O)cc1`, the Potency result is “inactive”. On to `C/C=C/c1ccc(O)c(OC)c1`, for which the Potency result is “inactive”.

On to `CN(C)Cc1cc(CN(C)C)c(O)c(CN(C)C)c1`, for which the Potency result was “inactive”. `COC(=O)c1ccc(C=O)cc1`: the Potency result is “inactive”. Under `COC(=O)c1ccc(O)cc1` stands “inactive and 6.16 µM (active)”; under `O=C(O)Cc1cccc2ccccc12`, “inactive”. Under `N[C@@H](Cc1c[nH]c2ccccc12)C(=O)O` stands “inactive”; under `C=CCOC(=O)CC(C)C`, “inactive”. Under `CCCCC/C(C=O)=C\c1ccccc1` stands “inactive”; under `CCCCCCCCCCCCCCCCCC(=O)OCC(O)CO` (stereo not given), “inactive”; under `O=c1cc[nH]c(=O)[nH]1`, “inactive”. As for `N[C@@H](Cc1c[nH]c2ccc(O)cc12)C(=O)O`, the Potency result was “inactive”. With `CCCCNC(=O)NS(=O)(=O)c1ccc(N)cc1` the entry was “inactive”.

As to `Cc1ccc(O)c(-n2nc3ccccc3n2)c1`, the Potency entry is “inactive”.

In the case of `NC(=O)NO`, the Potency result was “inactive”. For `C[C@]12C=CC(=O)C=C1CC[C@@H]1[C@@H]2C(=O)C[C@@]2(C)[C@H]1CC[C@]2(O)C(=O)CO`, the Potency entry was “inactive”. With `CCOC(=O)C(C)(C)Oc1ccc(Cl)cc1` the entry was “inactive”; with `C[C@]12C[C@H](O)[C@H]3[C@@H](CCC4=CC(=O)CC[C@@]43C)[C@@H]1CC[C@@H]2C(=O)CO`, “inactive”; with `Cc1cccc(C)c1O`, “inactive”. Under `Cc1cnc(NC(=O)C2=C(O)c3ccccc3S(=O)(=O)N2C)s1` stands “inactive”; under `CC1=NN(c2ccccc2)C(=O)C1`, “inactive”; under `OC[C@@H](O)[C@@H](O)[C@H](O)[C@H](O)CO`, “inactive”. As for `C=CC(=O)NC(C)(C)CS(=O)(=O)O`, the Potency entry is “inactive”. Under `C=C(C)OC(C)=O` stands “inactive”; under `COc1ccccc1O`, “inactive”.
